High-throughput results (PubChem BioAssay)
IL1B secr inh – inflammasome signaling inhibition, IL-1 beta readout | actives 4.7% (n = 360,000) | THP-1 LPS/ATP IL-1B secretion, AlphaLISA, 16 h; active compounds read low | activity change, % at 57.5 µM; in the data active means activity change below about -50%; inconclusive means mostly about -30% to -49%
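Secreted IL-1B measured by AlphaLISA bead assay after 16 h compound exposure of THP-1 cells; compounds (final up to 57.5 uM) added 1 h before LPS (250 ng/mL) and ATP (1.25 mM) stimulation; lower signal means less secretion.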
HT1080-NT tox – kills 2HG-producing HT-1080-NT fibrosarcoma cells. Potency, µM (top dose mostly 46.1 µM), inactives show at the highest dose activity, negative = less viability, actives largely listed as cytotoxic. actives 1.6% (n = 360,000). HT-1080-NT fibrosarcoma viability, CellTiter-Glo ATP luminescence, 48 h;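 further: NT is the 2HG producing partner of a matched IDH1 knockdown line; potency means the concentration at half of the fitted maximal effect; 0% = DMSO-treated cells and -100% = media-only wells without cells; nearly all actives have a fitted effect of over 55% in size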
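Toxicity toward the 2HG-producing NT line was scored as %Activity, normalised to DMSO and no-cell wells, from CellTiter-Glo luminescence after 48 hours' treatment.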
HT1080 IDH1KD tx – toxicity to HT-1080 IDH1 knockdown cells (counter line); actives 2% (n = 360,000); HT-1080 IDH1 knockdown viability, ATP luminescence, 48 h; AID 686971; Potency, µM (titrated, usually from 46.1 µM), for inactives: top-dose activity, negative = toxicity, hits mostly cytotoxic;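 further: potency means the concentration at half of the fitted maximal effect; 0% = DMSO wells and -100% = cell-free medium wells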
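In this qHTS, HT-1080 cells depleted of IDH1 are exposed for 48 h at 37 °C to compound titrations. Toxicity is scored from CellTiter-Glo luminescence, with DMSO as full viability and medium alone as none.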
DT40 TDP1 no CPT – qHTS for Inhibitors of human tyrosyl-DNA phosphodiesterase 1 (TDP1): qHTS in cells in absence of CPT. DT40 Tdp1-/- hTDP1 cells, no CPT, ATP luminescence, 48 h. Potency, µM (top dose mostly 46.2 µM), without a hit: at the highest dose activity change, negative = growth inhibition, hits mostly inhibitors. actives 15% (n = 420,000); further: potency means the concentration at half of the fitted maximal effect; nearly all actives have a fitted effect of over 55% in size
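Growth of hTDP1-complemented DT40 Tdp1-knockout cells is measured by ATP luminescence after at least 48 hr compound exposure at 37 °C, with DMSO substituting for the 20 nM CPT used in the parallel screen.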
TDP1 cell CPT – growth inhibition of DT40 Tdp1-/-;hTDP1 cells with camptothecin (screen for TDP1 inhibitors); AID 686979; chicken DT40 Tdp1-/-;hTDP1 cells + 20 nM CPT, ATP luminescence, 48 h; Potency, µM (top dose mostly 46.2 µM), without a hit: at the highest dose activity change, negative = growth inhibition, actives largely listed as inhibitors; actives 12% (n = 420,000); further: potency means the concentration at half of the fitted maximal effect; nearly all actives have a fitted effect of over 55% in size
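Cell growth measured by CellTiter-Glo luminescence after a minimum 48 h, 37 C compound exposure with 20 nM CPT in Tdp1-knockout DT40 cells stably expressing hTDP1, seeded 400/well; qHTS titration format.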
* marks the source's active call; other numbers are inactive results; ? = inconclusive; / = not tested or not shown; ! = repeats disagree. This is a sample that favours compounds with a hit; in the whole collection about 19% have one here. Unless noted, the call rests on the fitted dose curve; in most records, active means well fitted curve in the direction sought with a large enough effect; inconclusive means small, poorly fitted or top-dose-only effect, or another doubt; inactive means no such curve, though single readings can be large; an effect the other way counts as inactive or inconclusive. Unless noted, on the % scale 0 is the no-effect control and ±100 the full control effect.

SMILES	IL1B secr inh	HT1080-NT tox	HT1080 IDH1KD tx	DT40 TDP1 no CPT	TDP1 cell CPT
Cc1cc(C)nc(NCc2ccc(Cl)cc2)n1	-7	-16%	-1%	-19%	-1%
Nc1c(C(=O)N/N=C/c2ccc(F)cc2)oc2nc(-c3ccccc3)cc(-c3ccco3)c12	/	?	21µM*	10µM*	23µM*
CC(=O)N1CCN(CC(=O)Nc2ccc(C)c(S(=O)(=O)N(C)C)c2)CC1	-13	23%	19%	?	-10%
O=C(NCc1cccnc1)c1ccc(S(=O)(=O)N2CCCCC2)cc1	8	6%	-1%	?	?
Cc1ccc(C)c(N2CCN(C(=S)Nc3ccc4nc(N5CCN(C)CC5)cc(C)c4c3)CC2)c1	22	?	?	12µM*	16µM*
CCN(CC(=O)Nc1ccccc1C(F)(F)F)CC(=O)c1[nH]c(C)c(C(C)=O)c1C	2	-5%	-3%	16µM*	23µM*
O=C(NNC(=O)c1ccc(-c2ccc([N+](=O)[O-])cc2)o1)c1ccncc1	-29	5%	-1%	6%	-25%
COc1ccccc1C(=O)NCC(=O)N/N=C/c1ccc([N+](=O)[O-])cc1	-27	0%	9%	-8%	-25%
Cc1ccc2c(c1)N(CC(=O)NCCc1c[nH]c3ccccc13)C(=O)CO2	0	5%	?	-2%	-1%
COc1ccc(C#Cc2cnc3c(c2)C(=O)N([C@@H](C)CO)C[C@@H](C)[C@@H](CN(C)CC2CCOCC2)O3)cc1	-17	-11%	-11%	21µM*	18µM*
COc1cccc(/C=C2\SC(=S)N(CCC(=O)N3CCCCC3)C2=O)c1	0	0%	-1%	4.1µM*	6.5µM*
COc1ccc(/C=C2/SC(=O)N(CCNC(=O)C3CCCN3C(=O)c3cccs3)C2=O)cc1 (stereo not drawn)	-149*	5%	-3%	?	?
COc1ccc([C@H]2CC(=O)C=C(/C=C/c3ccccc3)C2)cc1OC	?	-17%	-1%	?	18µM*
O=c1c2ccccc2sn1-c1cc(S(=O)(=O)N2CCOCC2)ccc1N1CCCCC1	/	/	/	5.6µM*	2.5µM*
CCCCC(=O)Nc1ccc(C(=O)OCc2cc(=O)n3ccsc3n2)cc1	/	/	/	16µM*	?
C[C@H]1CN([C@@H](C)CO)C(=O)Cc2cc(NC(=O)CCC(F)(F)F)ccc2O[C@H]1CN(C)S(C)(=O)=O	14	11%	10%	3%	12%
O=C(CSc1nnc(-c2ccc(F)cc2)c2ccccc12)Nc1c(F)cccc1F	-5	-26%	-27%	?	?
COc1ccc(-c2csc(N(C)C(=O)c3cccs3)n2)cc1	-60*	0%	3%	-1%	10%
O=C1CC(NS(=O)(=O)c2ccc([N+](=O)[O-])cc2)CN1c1cccc(F)c1 (stereo not drawn)	1	-10%	-8%	?	-12%
CC(=O)Nc1cccc(-c2csc(Nc3ccc(Cl)cn3)n2)c1	-9	-12%	0%	?	23µM*
CC1Cc2cc(S(=O)(=O)N3CCC(C(=O)NCc4ccco4)CC3)ccc2N1C(=O)C1CCC1 (stereo not drawn)	-19	-20%	-6%	23µM*	?
O=C(NCc1cccc(C(F)(F)F)c1)c1cccc(S(=O)(=O)NCc2ccccc2)c1	3	0%	-4%	23µM*	?
COC(=O)c1ccc(-c2ccc([C@H]3[C@H]4C=CC[C@@H](C)[C@@H]4C(=O)N3Cc3ccccc3)c(F)c2)cc1	38	?	?	3.3µM*	6.5µM*
CC(C)(C)NC(=O)C(c1cccc2ccccc12)n1c(=O)c(-c2cc3ccccc3[nH]2)nc2ccccc21 (stereo not drawn)	138	-29%	?	?	?
COc1ccc2c(c1)C1(Nc3ccccc3-c3nc4ccccc4n31)C(=O)N2C (stereo not drawn)	-3	-18%	-19%	21µM*	?
SMILES	IL1B secr inh	HT1080-NT tox	HT1080 IDH1KD tx	DT40 TDP1 no CPT	TDP1 cell CPT
CCCCCn1c(=O)[nH]c2cc(C(=O)NCCCN3CCCCC3CC)ccc2c1=O (stereo not drawn)	9	3%	-1%	?	?
Cc1ccc(Cc2nnc(SCC(=O)Nc3c(C)cccc3C)[nH]c2=O)cc1	15	0%	-1%	6.5µM*	?
COc1ccc2oc(C(=O)N3CCN(C(c4ccccc4)c4ccccc4)CC3)c(C)c2c1	-25	-20%	-23%	18µM*	?
O=c1c(N2CCc3ccccc3C2)csc2ccc(Br)cc12	/	/	/	?	23µM*
Cc1ccccc1C(=O)N1CCC(C(=O)O)CC1	9	5%	8%	-13%	-5%
CC(C)c1csc(CN2CCC(CO)(Cc3cccc(F)c3)CC2)n1	-59*	0%	-14%	23µM*	?
CCOC(=O)C(=NC1CCCCC1)NNc1cccc(C(F)(F)F)c1	-3	-26%	?	?	?
CC1(C(=O)Nc2cccnc2)Cc2c(-c3ccc4c(c3)OCO4)ccnc2O1 (stereo not drawn)	-22	-19%	-29%	?	-76%
CCOCCc1nnc(NC(=O)C(=O)c2cc(C)n(-c3cccc(C)c3)c2C)s1	/	/	/	?	-4%
O=C(Cn1c(C(F)(F)F)nc2ccccc21)Nc1ccccc1C(=O)O	16	-15%	?	-12%	-2%
NS(=O)(=O)c1ccccc1	24	-3%	12%	-7%	-20%
COc1ccc2c(-c3ccccc3)cc(SCC(=O)NC3CCS(=O)(=O)C3)nc2c1 (stereo not drawn)	-82*	?	?	-25%	-24%
Cc1ccc(CSCC(=O)N(C)CC(=O)Nc2c(Cl)cccc2Cl)cc1	-12	-8%	-4%	?	18µM*
CCOC(=O)c1sc(NC(=O)c2cc3nc(-c4ccccc4)cc(C(F)(F)F)n3n2)c(C(=O)OCC)c1C	/	/	/	-20%	-20%
Cc1ccc(N(C(=O)c2ccccn2)C2(C(=O)NC3CCCC3)CCCCC2)cc1	-8	3%	13%	1.6µM*	0.52µM*
CCN(CC)c1nc(NC2CCN(C)CC2)c2cc(OC)c(OC)cc2n1	/	?	?	10µM*	5.6µM*
Cn1c(=O)c2c(nc3n2CC(O)CN3c2ccc(O)cc2)n(C)c1=O (stereo not drawn)	19	1%	7%	5%	7%
CCn1c(O)c(N=Nc2ccc3ccccc3n2)c2ccccc21	?	12%	21%	23µM*	?
CC(C)COc1ccc(-c2nn(-c3ccccc3)cc2C(=O)Nc2nccs2)cc1	53	-11%	-26%	?	?
CN(C)c1ccc(-c2ccnc3c2CC(C)(C(=O)NCc2cccs2)O3)cc1 (stereo not drawn)	11	?	?	13µM*	16µM*
COc1ccc(S(=O)(=O)Nc2cccc3c2O[C@H](CN(C)S(=O)(=O)c2ccccc2)[C@@H](C)CN([C@H](C)CO)C3=O)cc1	-11	0%	-9%	-10%	-26%
OC(c1ccc(F)c(F)c1)c1nc(-c2csc3ccccc23)cs1 (stereo not drawn)	4	?	?	?	23µM*
CCc1cccc(NC(=O)c2ccc(CNS(=O)(=O)c3ccc4c(c3)C(C)(C)C(=O)N4C)cc2)c1	/	/	/	16µM*	?
